This is a sample that favours compounds with a hit; in the whole collection about 19% have one here.
TDP1 cell CPT – growth inhibition of DT40 Tdp1-/-;hTDP1 cells with camptothecin (screen for TDP1 inhibitors) | 420,000 tested, 12% active | Potency, µM (top dose mostly 46.2 µM), without a hit: top-dose activity change, negative = growth inhibition, usual class: inhibitors | chicken DT40 Tdp1-/-;hTDP1 cells + 20 nM CPT, ATP luminescence, 48 h; further: nearly all actives have a fitted effect of over 55% in size
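Cell growth measured by CellTiter-Glo luminescence after a minimum 48 h, 37 C compound exposure with 20 nM CPT in Tdp1-knockout DT40 cells stably expressing hTDP1, seeded 400/well; qHTS titration format.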
KB-3-1 cytotox – kills parental KB-3-1 adenocarcinoma cells; KB-3-1 viability, CellTiter-Glo ATP luminescence, 72 h; Potency, µM (titrated, usually from 46.1 µM), actives largely listed as cytotoxic; 400,000 tested, 1.4% active; further: nearly all actives have a fitted effect of over 60% in size
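Multi-concentration cytotoxicity screen in KB-3-1 cells grown in DMEM lacking phenol red with 10% FBS. After 72 h at 37 °C with compound, ATP-dependent luminescence was recorded.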
KB-V1 MDR tox – KB-V1 MDR subline cytotoxicity; KB-V1 MDR cells viability, CellTiter-Glo, 72 h; Potency, µM (doses to about 46.1 µM), actives largely listed as cytotoxic; 400,000 tested, 3.4% active; further: nearly all actives have a fitted effect of over 60% in size
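KB-V1 MDR subline cells in DMEM (phenol-red free, 10% FBS) exposed to compounds in qHTS concentration series for 72 h at 37 degrees C. Viability read by CellTiter-Glo luminescence; concentration-effect curves fitted after normalization and correction.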
HT1080 IDH1KD tx – toxicity to HT-1080 IDH1 knockdown cells (counter line) | Potency, µM (highest dose often 46.1 µM), for inactives: at the highest dose activity, negative = toxicity, most hits filed as cytotoxic | HT-1080 IDH1 knockdown viability, ATP luminescence, 48 h | 360,000 tested, 2% active;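 further: 0% = DMSO wells and -100% = cell-free medium wells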
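CellTiter-Glo luminescence after 48 h compound exposure at 37 degrees C of IDH1-knockdown HT-1080 cells in 5% FBS RPMI. %Activity scaled between DMSO wells and cell-free media wells, with curves fitted and assigned curve classes.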
DT40 TDP1 no CPT – qHTS for Inhibitors of human tyrosyl-DNA phosphodiesterase 1 (TDP1): qHTS in cells in absence of CPT. DT40 Tdp1-/- hTDP1 cells, no CPT, ATP luminescence, 48 h. Potency, µM (titrated, usually from 46.2 µM), for the others: at the highest dose activity change, negative = growth inhibition, actives largely listed as inhibitors. 420,000 tested, 15% active. AID 686978, 2013; further: nearly all actives have a fitted effect of over 55% in size
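DT40 Tdp1-/-;hTDP1 cells, no CPT (DMSO vehicle only), 400 cells/well; compounds pin-transferred; ≥48 hr, 37 °C; CellTiter-Glo 30 min RT dark, luminescence read.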
HT1080NT lethal – kills 2HG-producing HT-1080-NT fibrosarcoma cells | Potency, µM (highest dose often 46.1 µM), inactives show at the highest dose activity, negative = less viability, most hits filed as cytotoxic | HT-1080-NT fibrosarcoma viability, CellTiter-Glo ATP luminescence, 48 h | 360,000 tested, 1.6% active;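 further: NT is the 2HG producing partner of a matched IDH1 knockdown line; 0% = DMSO-treated cells and -100% = media-only wells without cells; nearly all actives have a fitted effect of over 55% in size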
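Read-out is CellTiter-Glo luminescence after 10 minutes at room temperature, following 48 hours' compound treatment of HT-1080-NT cells (750 cells/well, RPMI, 5% FBS, 37 degrees C).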
* marks the source's active call; other numbers are inactive results; i = inactive; ? = inconclusive; nt = no result given; [ ] = another dose, or the depositor's remark. The call rests on the fitted dose curve; in most records, active means well fitted curve in the direction sought with a large enough effect; inconclusive means small, poorly fitted or top-dose-only effect, or another doubt; inactive means no such curve, though single readings can be large; an effect the other way counts as inactive or inconclusive. Unless noted, on the % scale 0 is the no-effect control and ±100 the full control effect; potency means the concentration at half of the fitted maximal effect.

SMILES	TDP1 cell CPT	KB-3-1 cytotox	KB-V1 MDR tox	HT1080 IDH1KD tx	DT40 TDP1 no CPT	HT1080NT lethal
Cc1c(NC(=O)Cn2ccc([N+](=O)[O-])n2)c(=O)n(-c2ccccc2)n1C	-25%	i	i	-1%	5%	0%
Cc1cc(C)cc(NC(=O)C2CCCN2S(=O)(=O)c2ccc3c(c2)C(C)(C)C(=O)N3C)c1 (configuration not stated)	16µM*	i	i	1%	?	7%
CCCCOCCCNC(=O)C[C@@H]1C[C@@]2(C(=O)OC)CCCCC=C2N(Cc2ccco2)C1=O	?	i	i	7%	16µM*	2%
COc1ccc(CCN2C(=O)c3ccccc3NC2c2cc(Cl)c(O)c(OC)c2)cc1 (configuration not stated)	4.6µM*	?	?	2.9µM*	4.1µM*	1.6µM*
CCN(CC)c1ccc(NS(=O)(=O)c2ccc(-c3coc(C)n3)cc2)c(C)c1	16µM*	i	?	nt	18µM*	nt
CC(C)N(C(=O)CSc1nn2c(=O)c(C(C)(C)C)nnc2s1)c1ccccc1	21µM*	?	?	-2%	?	-2%
COc1cc(OC)cc(C(=O)NC(=S)Nc2ccc3c4c(cccc24)CC3)c1	-29%	i	i	18%	-17%	26%
O=C(CCN1C(=O)/C(=C/c2ccccc2Cl)SC1=S)N1CCOCC1	5.2µM*	nt	nt	13%	3.7µM*	6%
O=C(O)c1ccc2c(=O)n(-c3ccc(F)c(Cl)c3)c(=S)[nH]c2c1	3%	i	i	9%	-10%	-2%
O=[N+]([O-])c1nn(-c2ccc(Cl)cc2)n(O)c1=NCc1cccnc1	8.2µM*	i	?	11%	10µM*	11%
COc1cc(OC)cc(C(=O)Nc2ccc3nc(N4CCCCC4)cc(C)c3c2)c1	15µM*	i	i	nt	16µM*	nt
CSc1nc2ccc(N3C(=O)C4CCCCC4C3=O)cc2s1 (configuration not stated)	4%	i	?	6%	-6%	1%
COCCNC(=O)C1(C)CCN(C(=O)c2sccc2C)C1 (configuration not stated)	-8%	i	i	15%	-12%	22%
COc1ccc(/C=N/Nc2c(Cl)cc(Cl)cc2Cl)cc1CN1CCOCC1	16µM*	i	i	-1%	15µM*	1%
O=c1oc2cc(O)ccc2cc1-c1ccc2c(c1)OCCO2	13%[9.04 µM]	nt	nt	nt	-2%[9.04 µM]	nt
CC(C)[C@H](NC(=O)[C@@H]1Cc2ccccc2CN1C(=O)OC(C)(C)C)C(=O)NCC1CCCO1 (some centres not stated)	3%	i	i	14%	4%	6%
COc1ccc(-c2cc(-c3ccc(OC)c(OC)c3)n[nH]2)c(O)c1	26µM*	?	2.6µM*	?	21µM*	-5%
CCOC(=O)c1ccc(NC(=O)CCc2nc(-c3cccc(C)c3)no2)cc1	?	?	21µM*	-21%	16µM*	-13%
CC(=O)CSc1ccc(-c2nc3ccccc3[nH]2)cn1	10µM*	?	9.2µM*	9.2µM*	8.2µM*	?
COC(=O)c1cc2n(n1)CCN(Cc1ccc(OC)cc1)C2=O	-13%	i	i	9%	-32%	14%
CCC/C=C/c1ccc(CN2C(C(C)C)C(=O)N(Cc3cn(CCOCOC)nn3)CCS2(=O)=O)cc1 (configuration not stated)	?	i	i	2%	?	10%
CCCCC(c1nnnn1CC1CCCO1)N1CCN(c2cc(Cl)ccc2C)CC1 (configuration not stated)	?	?	?	-6%	16µM*	-9%
O=C(CN1CCCCC1)Nc1ccc(NC(=O)c2ccccc2Cl)cc1Cl	-18%	23µM*	4.6µM*	-1%	?	-1%
O=S(=O)(Nc1nccs1)c1ccc(Cl)cc1	?	i	i	7%	-13%	1%
COc1ccc(/C=C/C(=O)NNC(=O)c2ccncc2)c(OC)c1	4%	i	?	18%	11%	12%
SMILES	TDP1 cell CPT	KB-3-1 cytotox	KB-V1 MDR tox	HT1080 IDH1KD tx	DT40 TDP1 no CPT	HT1080NT lethal
CN(CC(=O)Nc1ccc(N2CCOCC2)cc1)C(=O)c1ccc(CS(C)(=O)=O)cc1	-19%	i	i	3%	?	-5%
c1cc(-c2cc3nc(NCC4CC4)ccn3n2)ccc1OCCN1CCOCC1	23µM*	i	i	0%	23µM*	2%
O=C(c1cccc(Cl)c1)N1CCN(c2ccccn2)CC1	-25%	i	i	12%	-26%	26%
CCOC(=O)N1CCN(C(=O)c2ccc(Cn3c(=S)[nH]c4cc(C(=O)OC)ccc4c3=O)cc2)CC1	?	i	i	-3%	8.2µM*	5%
Cc1ccc(OCC(=O)Nc2ccc(N3CCN(C(=O)c4ccco4)CC3)cc2)cc1C	?	i	?	-17%	?	?
COC(=O)c1ccc(NC(=O)CCNS(=O)(=O)c2cccc3nsnc23)cc1	-6%	i	i	nt	-2%	nt
Cc1cc(S(=O)(=O)N2CCOCC2)ccc1OCC(=O)Nc1ccc(F)cc1	14%	i	i	-11%	-28%	-20%
CCN(CC)CCNC(=O)c1cc2c(-c3ccc(Cl)cc3)nn(C)c2s1	?	?	?	18µM*	?	18µM*
O=C(CSc1nccn1Cc1ccc(Cl)cc1)Nc1nc2ccccc2s1	?	i	i	nt	?	nt
O=C(CSc1nnc2ccccn12)Nc1ccccc1C(=O)NC1CC1	-10%	i	i	17%	-14%	14%
C/C(=N/NC(=O)C(C)n1nc(C)c([N+](=O)[O-])c1C)c1ccc(OCC(N)=O)cc1 (configuration not stated)	?	?	i	8%	?	12%
CCOP(=O)(c1ccccc1)c1nc(-c2ccccc2C)oc1NCc1ccccc1 (configuration not stated)	?	i	?	6%	23µM*	8%
O=C(CSc1nnc(NC(=O)c2ccccc2)s1)NC1CCCC1	3%	i	i	-3%	-4%	-18%
O=C(Nc1c[nH]c(=O)[nH]c1=O)c1cccc([N+](=O)[O-])c1	?	i	i	-1%	-11%	-7%
Cc1ccc(C(=O)c2cc([N+](=O)[O-])ccc2N2CCOCC2)c(C)c1	0.82µM*	1µM*	0.58µM*	?	0.92µM*	?
